Results published in PubChem BioAssay.
Calls of active or inactive are those of the source. Rule as the data show it: active = inhibition above about 31%; inactive = the rest.

assay: yeast transport mutant growth inhibition pilot in 384-well plates, post-Golgi transport modulator project (AID 636); settings: absorbance 615 nm, about 18 h, hits give high values

inhibition, inactive:
Cc1nccn1CCCN1C(=O)OC2(CCCCC2)C1(C)O (configuration not stated) -7.53%
CCOC(=O)/C=C1\SCC(=O)N1Cc1nnc(-c2ccccc2Br)o1 -7.81%
Cc1ccc(S(=O)(=O)N2CCN(C(=O)c3cc(=O)[nH]c4ccccc34)CC2)c(C)c1 -9.04%
OC(CCCN1CCC(O)(c2ccc(Cl)cc2)CC1)c1ccc(F)cc1 (configuration not stated) 2.47%
CCCC(=O)n1nc(-c2ccc(OC)cc2)nc1N -1.56%
Cc1ccc(-c2nn(-c3ccccc3)cc2/C=C(\C#N)c2cccc(C#N)c2)o1 -9.32%
Fc1cccc(NCc2cn3ccccc3n2)c1 -5%
CCCc1nc(NCc2ccncc2)c2nnn(Cc3ccccc3F)c2n1 -1.37%
O=C1OCCC1Sc1ncnc2sccc12 (configuration not stated) -4.93%
CCOC(=O)C1=C[C@]2(CC)CCCN3CCc4c(n1c1ccccc41)[C@@H]32 -0.26%
C=CCNC(=O)c1ccc(Cl)cc1Cl -3.9%
CCCC(=O)Nc1cc(-c2nnc(OC)c3ccccc23)ccc1N1CCOCC1 0.96%
COC(=O)C1C2C=CC3(CN(CC4CCCO4)C(=O)C13)O2 (configuration not stated) -6.99%
Cc1cc(C(C)(C)C)cc(C)c1CC1=NCCN1 -2.73%
CCCn1c(=O)c2[nH]c(C3CCCC3)nc2n(CCC)c1=O -1.3%
c1ccc(OCc2nc(-c3ccccc3)no2)cc1 0.14%
C=CCn1c(SCC(=O)NCC2CCCO2)nc2scc(-c3ccco3)c2c1=O (configuration not stated) -3.84%
